# Entries with a potency or affinity are not part of this list. The source made the active and inactive calls. How the calls were made is not given here.
# Test: Vero E6 cell cytotoxicity, dose response, cytotoxicity control (AID 540298)
# Details: Vero E6 cells viability; series mostly up to 40 µM; viability: at the top concentration
row,Structure (SMILES),viability
1,CN(C)c1cccc2c(C=C(C#N)C#N)ccc(N(C)C)c12,93.7% (inactive)
2,CCOC(=O)c1c(CN(C)C)oc2cc(CN(C)C)c(O)c(CSc3ccccc3)c12,93% (inactive)
3,Cc1ccc(N2C(=O)C(CC(=O)Nc3cccc(F)c3)N(C3CC3)C2=O)cc1 (stereo not given),94.6% (inactive)
4,CC(c1ccccn1)N(CCN(C)C)C(=S)Nc1cccc(F)c1 (stereo not given),99.1% (inactive)
5,COc1ccc(N2CCN(CCCN)CC2)cc1,87.2% (inactive)

# Reference: PubChem BioAssay AID540298 (Southern Research Specialized Biocontainment Screening …, 2011)
